Laboratory results from the supplement of paper PMC10849652.
Targets with a hit are over-represented here; the source holds about 7,900 in all. About 0.6% of all pairs of compound and target were hits. A number with no mark means an inactive call.

What was measured:
Assay in all cases: log2 fold change, soluble protein after heating vs DMSO (PISA); higher = thermal stabilisation; K562 cells, 10 uM, 30 min; active = over 0.2 and 3.5 SD of the protein, either way, in both replicates (recomputed)
bafetinib = compound: Cc1ccc(NC(=O)c2ccc(CN3CC[C@H](N(C)C)C3)c(C(F)(F)F)c2)cc1Nc1nccc(-c2cncnc2)n1 [bafetinib]
Summary of the method: (§1)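 Soluble protein was defined as the supernatant after 21,000xg for 90 min. It came from K562 cells at 2×10^6 cells/mL given 10 μM compound for 30 min, heated in aliquots for 3 min across 48°C-58°C, pooled, and extracted in PBS with 0.5% NP-40 at 4°C, and was quantified by TMTpro 16plex LC-MS/MS with equalised channel sums. Thermal stability against control samples, from duplicates, is reported as log2 fold change.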

[1] = compound: Cc1cccc(CC(=O)N2CCc3c2ccc(-c2cn(C)c4ncnc(N)c24)c3F)n1
Summary of the method: as §1

nilotinib = compound: Cc1cn(-c2cc(NC(=O)c3ccc(C)c(Nc4nccc(-c5cccnc5)n4)c3)cc(C(F)(F)F)c2)cn1 [nilotinib]
Summary of the method: as §1

[2] = compound: Cc1nc(Nc2n[nH]c3c2CN(C(=O)N[C@H](CN(C)C)c2ccccc2)C3(C)C)c2sccc2n1
Summary of the method: as §1

dasatinib = compound: Cc1nc(Nc2ncc(C(=O)Nc3c(C)cccc3Cl)s2)cc(N2CCN(CCO)CC2)n1 [dasatinib]
Summary of the method: as §1

[3] = compound: Cc1ncc(-c2ccnc(Nc3ccc(S(C)(=O)=O)cc3)n2)n1C(C)C
Summary of the method: as §1

[4] = compound: Cn1cc(-c2ccc3c(c2)CCN3C(=O)Cc2cccc(C(F)(F)F)c2)c2c(N)ncnc21
Summary of the method: as §1

[5] = compound: Cn1cc(-c2ccc3nnc(C(F)(F)c4ccc5ncccc5c4)n3n2)cn1
Summary of the method: as §1

tipifarnib = compound: Cn1cncc1[C@@](N)(c1ccc(Cl)cc1)c1ccc2c(c1)c(-c1cccc(Cl)c1)cc(=O)n2C [tipifarnib]
Summary of the method: as §1

mubritinib = compound: FC(F)(F)c1ccc(/C=C/c2nc(COc3ccc(CCCCn4ccnn4)cc3)co2)cc1 [mubritinib]
Summary of the method: as §1

[6] = compound: NC(=O)Nc1cc(-c2cccc(F)c2)sc1C(=O)N[C@H]1CCCNC1
Summary of the method: as §1

[7] = compound: NC(=O)c1cnc(N[C@@H]2CCCC[C@@H]2N)nc1Nc1cccc(-n2nccn2)c1
Summary of the method: as §1

[8] = compound: NC1(c2ccc(-c3nc4ccn5c(=O)[nH]nc5c4cc3-c3ccccc3)cc2)CCC1
Summary of the method: as §1

[9] = compound: NCC(=O)Nc1ccc(-n2nc(C(F)(F)F)cc2-c2ccc3c(ccc4ccccc43)c2)cc1
Summary of the method: as §1

entinostat = compound: Nc1ccccc1NC(=O)c1ccc(CNC(=O)OCc2cccnc2)cc1 [entinostat]
Summary of the method: as §1

vorinostat = compound: O=C(CCCCCCC(=O)Nc1ccccc1)NO [vorinostat]
Summary of the method: as §1

citarinostat = compound: O=C(CCCCCCNC(=O)c1cnc(N(c2ccccc2)c2ccccc2Cl)nc1)NO [citarinostat]
Summary of the method: as §1

silmitasertib = compound: O=C(O)c1ccc2c(c1)nc(Nc1cccc(Cl)c1)c1ccncc12 [silmitasertib]
Summary of the method: as §1

[10] = compound: O=C1NC(=O)C(c2cnc3ccccn23)=C1c1cn2c3c(cc(F)cc13)CN(C(=O)N1CCCCC1)CC2
Summary of the method: as §1

[11] = compound: c1cc(OCCN2CCCCC2)cc(-c2n[nH]c3ccc(-c4nnc[nH]4)cc23)c1
Summary of the method: as §1

Sequence of UniProt Q8IZV5 (Q8IZV5 whole entry, looked up): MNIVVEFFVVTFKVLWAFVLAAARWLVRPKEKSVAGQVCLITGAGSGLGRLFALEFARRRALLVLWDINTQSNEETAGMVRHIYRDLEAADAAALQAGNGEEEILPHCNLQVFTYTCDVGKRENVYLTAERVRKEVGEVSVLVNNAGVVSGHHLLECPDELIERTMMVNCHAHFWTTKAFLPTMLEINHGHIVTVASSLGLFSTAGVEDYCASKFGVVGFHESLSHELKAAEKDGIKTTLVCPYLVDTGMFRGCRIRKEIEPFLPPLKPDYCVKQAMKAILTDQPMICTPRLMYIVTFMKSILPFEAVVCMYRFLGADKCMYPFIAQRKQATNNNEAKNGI
Sequence of UniProt Q8NBX0 (Q8NBX0 whole entry, looked up): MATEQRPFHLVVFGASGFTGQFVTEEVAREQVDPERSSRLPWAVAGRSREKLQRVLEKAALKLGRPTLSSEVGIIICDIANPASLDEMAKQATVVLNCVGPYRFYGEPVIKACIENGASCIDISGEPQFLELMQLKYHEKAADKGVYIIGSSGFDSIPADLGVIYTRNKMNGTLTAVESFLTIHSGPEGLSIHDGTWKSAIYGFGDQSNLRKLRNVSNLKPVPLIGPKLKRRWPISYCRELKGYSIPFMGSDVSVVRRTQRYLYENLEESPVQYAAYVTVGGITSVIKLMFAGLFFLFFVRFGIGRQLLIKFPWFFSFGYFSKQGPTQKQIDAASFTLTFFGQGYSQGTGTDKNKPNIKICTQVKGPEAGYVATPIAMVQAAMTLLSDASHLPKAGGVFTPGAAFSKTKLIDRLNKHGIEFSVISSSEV
Sequence of UniProt O00767 (O00767 whole entry, looked up): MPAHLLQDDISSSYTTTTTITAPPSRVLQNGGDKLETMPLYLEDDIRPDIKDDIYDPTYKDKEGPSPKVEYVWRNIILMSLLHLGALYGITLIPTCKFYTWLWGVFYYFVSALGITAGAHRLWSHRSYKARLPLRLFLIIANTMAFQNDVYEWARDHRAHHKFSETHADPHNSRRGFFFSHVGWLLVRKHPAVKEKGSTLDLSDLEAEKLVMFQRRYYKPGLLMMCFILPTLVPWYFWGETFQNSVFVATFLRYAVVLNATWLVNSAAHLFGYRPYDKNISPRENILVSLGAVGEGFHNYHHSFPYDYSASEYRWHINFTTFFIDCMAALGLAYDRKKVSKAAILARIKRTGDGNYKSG
Sequence of UniProt Q96ER3 (Q96ER3 whole entry, looked up): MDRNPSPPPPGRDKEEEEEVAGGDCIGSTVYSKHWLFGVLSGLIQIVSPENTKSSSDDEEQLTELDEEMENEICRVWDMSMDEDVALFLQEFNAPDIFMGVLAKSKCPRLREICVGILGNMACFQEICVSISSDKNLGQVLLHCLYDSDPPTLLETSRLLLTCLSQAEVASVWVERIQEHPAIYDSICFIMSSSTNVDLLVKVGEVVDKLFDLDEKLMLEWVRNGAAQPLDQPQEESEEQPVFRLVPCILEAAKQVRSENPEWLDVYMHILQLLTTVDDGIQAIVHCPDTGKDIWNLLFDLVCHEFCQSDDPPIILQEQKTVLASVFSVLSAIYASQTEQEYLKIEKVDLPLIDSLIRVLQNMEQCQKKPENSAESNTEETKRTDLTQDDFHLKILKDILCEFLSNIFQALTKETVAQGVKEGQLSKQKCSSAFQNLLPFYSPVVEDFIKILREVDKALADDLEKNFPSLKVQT
Sequence of UniProt P62070 (P62070 whole entry, looked up): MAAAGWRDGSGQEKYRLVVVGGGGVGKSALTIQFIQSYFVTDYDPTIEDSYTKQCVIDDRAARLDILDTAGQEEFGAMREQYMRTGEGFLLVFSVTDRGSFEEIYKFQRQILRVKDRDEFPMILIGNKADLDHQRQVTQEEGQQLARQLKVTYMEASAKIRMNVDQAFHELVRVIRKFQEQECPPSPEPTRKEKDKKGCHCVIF

Target | log2 fold change (bafetinib) | log2 fold change [1] | log2 fold change (nilotinib) | log2 fold change [2] | log2 fold change (dasatinib) | log2 fold change [3] | log2 fold change [4] | log2 fold change [5] | log2 fold change (tipifarnib) | log2 fold change (mubritinib) | log2 fold change [6] | log2 fold change [7] | log2 fold change [8] | log2 fold change [9] | log2 fold change (entinostat) | log2 fold change (vorinostat) | log2 fold change (citarinostat) | log2 fold change (silmitasertib) | log2 fold change [10] | log2 fold change [11]
RPS9 (UniProt P46781) | 0.318 | -0.001 | 0.003 | 0.206 | 0.106 | -0.035 | -0.176 | -0.088 | 0.067 | -0.09 | 0.07 | 0.127 | 0.202 | 0.073 | -0.058 | -0.007 | -0.058 | 0.007 | 0.076 | -0.152
RRAS2 isoform 4 (UniProt P62070) | -0.05 | -0.082 | 0.111 | -0.021 | 0.066 | 0.025 | 0.062 | -0.03 | 0.088 | -0.025 | -0.068 | 0.03 | 0.08 | 0.038 | -0.059 | -0.069 | 0.01 | 0.048 | -0.01 | 0.013
RPS21 (UniProt P63220) | 0.087 | -0.057 | 0.011 | 0.072 | 0.1 | -0.012 | -0.009 | -0.004 | 0.017 | 0.002 | 0.022 | 0.018 | 0.114 | -0.012 | -0.061 | -0.059 | 0.002 | 0.008 | 0.045 | -0.015
RPS19 (UniProt P39019) | 0.242 | -0.026 | 0.046 | 0.181 | 0.083 | -0.021 | -0.11 | -0.068 | 0.055 | -0.037 | -0.008 | 0.075 | 0.186 | 0.079 | -0.06 | -0.007 | -0.059 | -0.014 | 0.051 | -0.107
RDH10 (UniProt Q8IZV5) | -0.031 | 0.15 | 0.051 | -0.032 | 0.237 (active) | -0.014 | 0.37 (active) | 0.183 | 0.028 | 0.106 | -0.033 | -0.017 | -0.016 | 0.015 | 0.015 | -0.069 | -0.019 | -0.097 | -0.039 | 0.012
SAAL1 (UniProt Q96ER3) | -0.102 | 0.047 | -0.042 | 0.161 | -0.101 | 0.246 | -0.06 | 0 | -0.053 | 0.109 | -0.091 | 0.031 | -0.207 | -0.058 | 0.04 | 0.006 | 0.011 | 0.119 | -0.04 | -0.013
SCCPDH (UniProt Q8NBX0) | 0.161 | -0.046 | 0.189 | 0.019 | 0.008 | 0.174 | 0.273 | -0.074 | 0.419 (active) | 0.104 | -0.113 | -0.056 | 0.045 | -0.024 | -0.071 | 0.062 | 0.199 | -0.004 | 0.123 | 0.33
SCD (UniProt O00767) | -0.153 | 0.109 | -0.063 | -0.007 | -0.026 | -0.019 | 0.013 | 0.034 | 0.075 | 0.019 | -0.064 | -0.151 | -0.071 | -0.054 | -0.043 | -0.382 (active) | -0.403 (active) | 0.083 | 0.051 | -0.005
